According to the supplement of paper PMC8253809:

Legend:
Experiment in all cases: growth inhibition (% activity, log2 RLU normalised to DMSO / staurosporine); higher = more growth inhibition
Conditions in all cases: 33 µM
DIPGX29 = tested on: DIPGX29 (H3.3 K27M diffuse intrinsic pontine glioma line)
Summary of the method: (§1)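 On Geltrex-coated 384-well plates, pHGG cell lines and H9-derived neural stem cells were grown with approved drugs pinned in at a single final concentration of about 33 μM, in triplicate, for 7 days at 37 °C, 5% CO2. Per-plate normalisation of log2-transformed CellTiter-Glo luminescence to % activity between solvent and positive control wells followed. Each growth-inhibition value is the median over the replicates.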

DIPGX37 = tested on: DIPGX37 (H3.3 K27M diffuse intrinsic pontine glioma line)
Summary of the method: as §1

DIPGX7 = tested on: DIPGX7 (H3.3 K27M diffuse intrinsic pontine glioma line)
Summary of the method: as §1

DIPGX9 = tested on: DIPGX9 (diffuse intrinsic pontine glioma line)
Summary of the method: as §1

HGGX39 = tested on: HGGX39 (paediatric high-grade glioma line)
Summary of the method: as §1

HGGX6 = tested on: HGGX6 (H3.3 G34R paediatric high-grade glioma line)
Summary of the method: as §1

HNSC = tested on: HNSC
Summary of the method: as §1

SUDIPGIV = tested on: SUDIPGIV (diffuse intrinsic pontine glioma line)
Summary of the method: as §1

SUDIPGVI = tested on: SUDIPGVI (diffuse intrinsic pontine glioma line)
Summary of the method: as §1

SUDIPGXIII = tested on: SUDIPGXIII (diffuse intrinsic pontine glioma line)
Summary of the method: as §1

SMILES | growth inhibition (DIPGX29) | growth inhibition (DIPGX37) | growth inhibition (DIPGX7) | growth inhibition (DIPGX9) | growth inhibition (HGGX39) | growth inhibition (HGGX6) | growth inhibition (HNSC) | growth inhibition (SUDIPGIV) | growth inhibition (SUDIPGVI) | growth inhibition (SUDIPGXIII)
COc1cc(NC(C)CCCN)c2ncccc2c1 (stereo not given) | 19.8% | 14% | 29.6% | 24.2% | 13% | 25.5% | 66.1% | 25.4% | 28.3% | 11.9%
NC[C@H](O)c1ccc(O)c(O)c1 | 1.26% | 2.54% | 0.579% | 1.67% | 3.45% | 1.96% | -0.629% | 1.37% | 3.2% | 1.73%
Nc1ccc(S(N)(=O)=O)cc1 | -0.377% | 1.14% | 0.22% | 1.31% | 2.44% | 0.596% | -1.62% | -1.35% | 0.652% | 1.2%
COC(=O)N/N=C/c1c[n+]([O-])c2ccccc2[n+]1[O-] | 2.48% | 4.18% | 1.83% | 0.689% | 2.31% | 0.191% | 4.92% | 3% | 5.18% | -3.09%
CN[C@@H]1[C@H](O[C@H]2[C@H](O[C@H]3[C@H](O)[C@@H](O)[C@H](N=C(N)N)[C@@H](O)[C@@H]3N=C(N)N)O[C@@H](C)[C@]2(O)C=O)O[C@@H](CO)[C@H](O)[C@H]1O | 0.0944% | -5.46% | 0.411% | -1.2% | 0.505% | -0.72% | -0.954% | -0.137% | -0.665% | 0.85%
O=c1[nH]cc(F)c(=O)[nH]1 | 5.88% | -2.07% | 2.93% | 10.5% | 5.4% | 7.93% | 25.3% | 14.4% | 4.5% | 2.68%
CCCCOc1ccc(OCCCN2CCOCC2)cc1 | 5.55% | 2.14% | 14.7% | 1.12% | 8.05% | 7.63% | 5.68% | 1.4% | 1.31% | 1.81%
CC1CC(OC(=O)C(O)c2ccccc2)CC(C)(C)C1 (stereo not given) | -0.681% | 1.83% | 0.84% | 0.0624% | 1.43% | -3.88% | 10.7% | 2.02% | 0.402% | 1.8%
COc1ccc(CN(CCN(C)C)c2ccccn2)cc1 | -4.36% | -0.213% | -2.04% | -0.968% | 2.69% | -3.48% | -2.01% | -2.03% | -1.61% | 0.98%
CN1CCC(=C2c3ccccc3C=Cc3ccccc32)CC1 | 1.58% | -0.405% | -0.277% | 2.34% | 7.18% | -0.0199% | 1.09% | 3.58% | 1.48% | 1.93%
CC(C(=O)O)c1cccc(C(=O)c2ccccc2)c1 (stereo not given) | -0.509% | -1.31% | -0.656% | -0.0225% | 1.05% | 0.639% | 0.455% | -5.26% | 1.35% | -0.582%
Cn1c(=O)c2c(ncn2CC(O)CO)n(C)c1=O (stereo not given) | 1.16% | 3.99% | 1.95% | 1.42% | 2.44% | -0.962% | 2.09% | 1.65% | 3.1% | -0.692%
Cc1c(Cl)cccc1Nc1ccccc1C(=O)O | 1.71% | 2.72% | 2.88% | 2.29% | 4.47% | 2.44% | 4.89% | -2.4% | 2.85% | 0.296%
CN(C)CC/C=C1/c2ccccc2COc2ccc(CC(=O)O)cc21 | 1.93% | 3.18% | 2.2% | 2.77% | 2.27% | 2.49% | -0.124% | -0.355% | 2.4% | 0.825%
Nc1nccs1 | -0.162% | 1.62% | -0.134% | 1.18% | -0.0642% | -1.25% | 5.02% | 0.246% | 1.08% | 0.0518%
COc1ccc2c(c1)c(CC(=O)O)c(C)n2C(=O)c1ccc(Cl)cc1 | -3.09% | -0.682% | 0.11% | -3.3% | -3.42% | -2.79% | -3.23% | -6.71% | -7.35% | 2.32%
CCN[C@H]1CN(CCCOC)S(=O)(=O)c2sc(S(N)(=O)=O)cc21 | 0.611% | 0.875% | 1.84% | 0.558% | 2.35% | 2.83% | -0.529% | -0.244% | 2.59% | -0.696%
CC[C@H](C)C[C@H](C)CCCCCCCCC(=O)N[C@H]1C[C@@H](O)[C@@H](NCCN)NC(=O)[C@@H]2[C@@H](O)CCN2C(=O)[C@H]([C@H](O)CCN)NC(=O)[C@H]([C@H](O)[C@@H](O)c2ccc(O)cc2)NC(=O)[C@@H]2C[C@@H](O)CN2C(=O)[C@H]([C@@H](C)O)NC1=O | -0.204% | -0.0661% | 3.78% | 1.06% | 2.93% | -1.44% | 7.21% | -1.11% | -4.4% | 0.336%
NC(=O)c1cnccn1 | -1.43% | 0.819% | -1.41% | -0.339% | -2.81% | 1.4% | -0.255% | -2.49% | 0.0834% | 1%
Nc1ncnc2c1ncn2[C@@H]1O[C@H](COP(=O)(O)OP(=O)(O)OP(=O)(O)O)[C@@H](O)[C@H]1O | 1.45% | 3.53% | 0.965% | 2.77% | 1.53% | 2.37% | 1.17% | 0.305% | 3.67% | 1.19%
Clc1cccc(Cl)c1NC1=NCCN1 | 1.49% | -3.42% | 1.12% | 0.614% | 1.32% | 0.951% | 2.98% | 0.943% | -1.83% | -1.09%
CC(C)/N=c1\cc2n(-c3ccc(Cl)cc3)c3ccccc3nc-2cc1Nc1ccc(Cl)cc1 | 12.5% | 10.3% | 11.1% | 5.47% | 10% | 7.37% | 66.1% | 21.9% | 5.83% | 5.35%

SMILES | growth inhibition (DIPGX29) | growth inhibition (DIPGX37) | growth inhibition (DIPGX7) | growth inhibition (DIPGX9) | growth inhibition (HGGX39) | growth inhibition (HGGX6) | growth inhibition (HNSC) | growth inhibition (SUDIPGIV) | growth inhibition (SUDIPGVI) | growth inhibition (SUDIPGXIII)
CCC(=O)OCC(=O)[C@@]1(OC(=O)CC)[C@@H](C)C[C@H]2[C@@H]3CCC4=CC(=O)C=C[C@]4(C)[C@@]3(F)[C@@H](O)C[C@@]21C | 0.0157% | 2.23% | 0.0573% | 4.05% | 3.08% | 1.77% | -4.87% | -0.108% | 0.781% | 1.98%
CCCCOc1ccc(CC(=O)NO)cc1 | 4.76% | 1.97% | 54.5% | 3.15% | 12.5% | 12.9% | 17.1% | 3.36% | -3.3% | -0.824%
O=C(O)c1cn(-c2ccc(F)cc2)c2cc(N3CCNCC3)c(F)cc2c1=O | 1.77% | 0.654% | 2.46% | 2.37% | 4.02% | 3.31% | 1.3% | 4.25% | 3.85% | 0.944%
Oc1ccc(/C=C/c2cc(O)cc(O)c2)cc1 | 2.03% | -0.532% | 4.05% | 1.48% | 1.37% | 2.36% | 3.97% | -5.92% | 1.29% | -0.764%
O=C1[C@H](CC[C@H](O)c2ccc(F)cc2)[C@@H](c2ccc(O)cc2)N1c1ccc(F)cc1 | 0.15% | -1.79% | 1.88% | -0.813% | -0.454% | -1.33% | -0.443% | -2.25% | -5.97% | 0.864%
CN(C)CCOC(c1ccccc1)c1ccccc1 | -3.3% | -0.629% | -0.0174% | -1.77% | -3.3% | -2.72% | 2.53% | -1.12% | -3.73% | -1.22%
CC(C)(C)c1nc(-c2cccc(NS(=O)(=O)c3c(F)cccc3F)c2F)c(-c2ccnc(N)n2)s1 | 0.794% | 4.39% | 2.8% | 1.94% | 5.46% | 4.05% | 22.9% | -0.469% | -1.37% | -0.13%
COc1ccccc1OCCNCC(O)COc1cccc2[nH]c3ccccc3c12 (stereo not given) | 6.61% | 2.55% | 3.4% | 3.73% | 5.74% | 4.11% | 7.57% | 1.9% | 5.96% | 2.05%
CCN1CCN(c2cc(-c3ccc(F)cc3)c3c(n2)CCCCCC3)CC1 | 9.89% | 1.2% | 21.9% | 4.47% | 10.1% | 0.894% | 5% | 4.82% | 4.25% | 2.42%
C[C@]12C=CC(=O)C=C1CC[C@@H]1[C@@H]2[C@@H](O)C[C@@]2(C)[C@H]1CC[C@]2(O)C(=O)CO | 0.548% | 0.082% | -0.697% | 2.79% | 1.22% | -0.621% | 1.3% | -0.906% | 1.51% | 0.983%
c1ccc2[nH]c(-c3cscn3)nc2c1 | -1.25% | 0.956% | -0.782% | 0.56% | 0.84% | 1.32% | -1.65% | 0.977% | 1.13% | 0.000357%
CC(=O)[C@H]1CC[C@H]2[C@@H]3C=CC4=CC(=O)CC[C@@]4(C)[C@@H]3CC[C@]12C | -0.886% | 4.22% | -0.136% | 0.45% | 1.86% | -2.88% | 6.39% | 2.11% | 0.865% | -1.05%
Cc1ccc(-c2cc(C(F)(F)F)nn2-c2ccc(S(N)(=O)=O)cc2)cc1 | 0.436% | -3.87% | -0.904% | 0.265% | -0.617% | -1.39% | 0.519% | -5.64% | 1.64% | 0.102%
Nc1nc2[nH]cc(CCc3ccc(C(=O)N[C@@H](CCC(=O)O)C(=O)O)cc3)c2c(=O)[nH]1 | 1.3% | 1.02% | 2.83% | 0.403% | -0.372% | -2.22% | -0.517% | 2.12% | -1.22% | 1.32%
CCCCNC(=O)NS(=O)(=O)c1ccc(C)cc1 | -0.968% | 2.64% | -0.647% | 1.33% | 2.32% | -1.26% | 8.77% | 1.65% | 2.09% | -0.858%
COc1ccccc1N1CCN(CC(O)COc2cccc3ccccc23)CC1 (stereo not given) | 0.825% | 1.5% | 3.11% | 4.27% | 2.32% | 1.78% | 0.281% | -1.37% | 0.873% | -16%
N[C@@H](CSCCCO)C(=O)O | -3.76% | -2.47% | 0.0116% | -2.7% | -4.4% | -5.11% | 22.1% | -4.19% | -9.19% | -0.641%
NS(=O)(=O)c1cc2c(cc1Cl)NCNS2(=O)=O | -1.36% | -0.293% | -0.977% | 0.545% | 0.937% | -0.432% | -1.69% | -0.42% | 0.531% | 1.25%
O=c1oc2cc(O)ccc2s1 | 1.14% | 3.19% | 6.79% | 1.73% | 8.04% | 3.75% | 2.15% | 1.11% | 5.42% | 28.9%
COc1ccc(CNc2nc(N3CCC[C@H]3CO)ncc2C(=O)NCc2ncccn2)cc1Cl | -1.4% | -6.17% | -0.329% | -0.502% | -0.964% | -0.0101% | -2.71% | -1.36% | -2.1% | -0.559%
COC(=O)Nc1nc2cc(Sc3ccccc3)ccc2[nH]1 | 6.86% | 10.3% | 8.12% | 9.42% | 10.7% | 10.1% | 77% | 10.8% | 4.78% | 3.48%
